TDP1 block – qHTS Assay for Inhibitors of Tyrosyl-DNA Phosphodiesterase (TDP1); Tyrosyl-DNA phosphodiesterase 1 (Homo sapiens), Q9NUW8; recombinant TDP1, AlphaScreen DNA substrate cleavage; Potency, µM (highest dose often 130 µM), inactives show at the top dose activity change, negative = inhibition, hits mostly inhibitors; 0.28% of 350,000 active; AID 485290, 2010; also: % is scaled to controls: 0 for no effect and ±100 for the full control effect; nearly all actives have a fitted effect of over 40% in size
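Recombinant E. coli-expressed Tdp1 (1 nM) preincubated with compound 15 min at RT, then 5'-biotin/3'-phosphotyrosine-FITC DNA substrate (15 nM) added for 5 min. AlphaScreen beads (10 ug/ml) added, 10 min RT; tyrosine-FITC cleavage read as signal loss.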
Pin1 inhibitor – qHTS Assay to Find Inhibitors of Pin1; Peptidyl-prolyl cis-trans isomerase NIMA-interacting 1 (Homo sapiens), Q13526; Pin1 FP peptide displacement, HiFluor488, 10 min; Potency, µM (doses to about 115 µM), inactives show top-dose activity, negative = inhibition, usual class: inhibitors; 0.009% of 390,000 active; active = well fitted inhibition curve with a large enough effect in the polarisation, with a control signal flat, not every such curve was filed as active; inconclusive = small, poorly fitted or top-dose-only effect, or effect the other way, or a change in a side signal; inactive = no such curve, though single readings can be large or run the other way; the % refers to the polarisation; also: % is scaled to controls: 0 for no effect and ±100 for the full control effect
Tb PFK block – qHTS Assay to Find Inhibitors of T. brucei phosphofructokinase. Potency, µM (doses to about 57.5 µM), inactives show top-dose activity, negative = inhibition, actives largely listed as inhibitors. 0.17% of 330,000 active. ATP-dependent 6-phosphofructokinase (Trypanosoma brucei brucei), O15648. T. brucei PFK, ADP-Glo luminescence;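 also: 0% = uninhibited 1x PFK enzyme wells and -100% = no-enzyme wells; nearly all actives have a fitted effect of over 60% in size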
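PFK 1.25 nM, F6P 0.5 mM, ATP 0.1 mM, 0.1 M TEA pH 8.0, 5 mM MgCl2, 0.01% Tween20, 0.1% BSA; 45 min RT. ADP-Glo readout. qHTS titration up to 57 uM; curves fitted, compounds curve-classed.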
S-ASM inh – Inhibitors of Secretory Acid Sphingomyelinase (S-ASM): qHTS | Sphingomyelin phosphodiesterase (Homo sapiens), P17405 | placental ASM, HMU-PC fluorogenic substrate, 60 min | Potency, µM (highest dose often 57.5 µM), for the others: top-dose activity change, negative = inhibition, most hits filed as inhibitors | 0.006% of 340,000 active
Target sequence (P17405 47-631 limits assumed): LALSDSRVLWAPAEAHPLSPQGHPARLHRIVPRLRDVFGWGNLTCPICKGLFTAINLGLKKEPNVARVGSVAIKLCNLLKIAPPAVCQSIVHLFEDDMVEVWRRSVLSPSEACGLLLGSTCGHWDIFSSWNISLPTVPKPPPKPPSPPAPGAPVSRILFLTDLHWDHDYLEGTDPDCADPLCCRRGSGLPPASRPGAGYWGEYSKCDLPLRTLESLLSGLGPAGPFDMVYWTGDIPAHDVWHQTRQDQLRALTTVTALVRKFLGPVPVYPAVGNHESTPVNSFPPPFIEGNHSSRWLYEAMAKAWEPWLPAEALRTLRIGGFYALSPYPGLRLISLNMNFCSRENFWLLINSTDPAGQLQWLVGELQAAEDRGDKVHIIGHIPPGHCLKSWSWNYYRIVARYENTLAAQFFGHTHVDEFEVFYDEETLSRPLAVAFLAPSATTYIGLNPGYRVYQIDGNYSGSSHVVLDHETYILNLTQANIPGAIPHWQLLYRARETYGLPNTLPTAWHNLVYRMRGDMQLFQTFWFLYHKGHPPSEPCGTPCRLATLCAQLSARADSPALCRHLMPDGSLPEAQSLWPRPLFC
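qHTS format. ASM enzyme prepared from human placenta hydrolyses the fluorogenic substrate HMU-PC0 (9 uM final) over 60 min at 37 °C after a 10 min compound preincubation.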
VDR inhibitor – Inhibitors of the vitamin D receptor (VDR): qHTS | Vitamin D3 receptor (Homo sapiens), P11473 | VDR-SRC2-3 peptide fluorescence polarization, 2 h | Potency, µM, without a hit: max response, negative = inhibition, usual class: inhibitors | 0.93% of 400,000 active; also: % is scaled to controls: 0 for no effect and ±100 for the full control effect
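Signal is fluorescence polarization, reporting how far test compounds block the interaction of VDR with the SRC2-3 coregulator peptide after a 2 h room-temperature incubation.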
PLK1 PBD block – qHTS for Inhibitors of PLK1-PDB (polo-like kinase 1 - polo-box domain): Primary Screen; 2.8% of 360,000 active; AID 720504, 2013; Serine/threonine-protein kinase PLK1 (Homo sapiens), P53350; Plk1 PBD binding of FITC phosphopeptide, fluorescence polarization; Potency, µM, for the others: max response, negative = inhibition, actives largely listed as inhibitors; also: series mostly up to about 57 µM; % is scaled to controls: 0 for no effect and ±100 for the full control effect; nearly all actives have a fitted effect of over 65% in size
An asterisk follows results filed as active; ? = inconclusive; / = no result given; [ ] = dose if it differs, or a comment. In the library only some 3.1% were active in any assay of this set; here they are far more common. Unless noted, calls follow the shape of the dose curve; as a rule, active = well fitted curve in the direction sought with a large enough effect; inconclusive = small, poorly fitted or top-dose-only effect, or another doubt; inactive = no such curve, though single readings can be large; an effect the other way counts as inactive or inconclusive. Potency is read from the fitted curve at half-maximal effect.

SMILES | TDP1 block | Pin1 inhibitor | Tb PFK block | S-ASM inh | VDR inhibitor | PLK1 PBD block
CC1Cc2ccccc2N1C(=O)CSc1nnc(NC(=O)Cc2cccs2)s1 (stereo unspecified) | 2% | 77% | -17% | -3% | 9% | 30µM*
COc1ccc(C(=O)c2coc3ccc(O)c(CN4CCCCC4)c23)cc1 | 7% | 5% | 3% | 11% | 7% | -16%
CCN1CCc2c(sc(NC(=S)NC(=O)c3ccco3)c2C(N)=O)C1 | 0% | 7% | 0% | 19% | -11% | 24µM*
O=C1OC(CN2CCOCC2)CN1N=Cc1ccc([N+](=O)[O-])o1 (stereo unspecified) | / | 0% | 0% | -11% | 10% | -7%
Cc1ncoc1C(=O)Nc1ncc([N+](=O)[O-])s1 | / | 0% | -1% | -5% | 89µM* | ?
CSc1nc(-c2ccco2)nn1C(=O)c1ccc(C)cc1 | 5% | -8% | -2% | -6% | -22% | ?
CCC(=O)Nc1nnc(Sc2ccc(N(C)C)cc2)s1 | 45µM* | -6% | -1% | 4% | 0% | -19%
c1coc(CNc2nc[n+]3c4c2ncn4CC3)c1 | 0% | -3% | / | / | -15% | /
NS(=O)(=O)c1ccc(NC(=O)CSc2nnc(NC3CC3)s2)cc1 | 14µM* | -12% | -28% | 1% | -25% | -20%
Cc1cccc(N2CCN(C(=O)c3cccn4c(=O)c5cc(Cl)ccc5nc34)CC2C)c1 (stereo unspecified) | 6% | -3% | / | / | 8% | /
CNC(=O)COC(=O)/C=C/c1ccco1 | -2% | -10% | 3% | -1% | 4% | -15%
O=C1C=C(c2c(O)ccc3ccccc23)c2ccccc2C1=O | / | -1% | / | -11% | ? | 7.5µM*
O=C(COC(=O)CSc1cc(Cl)ccc1Cl)NCc1ccc2c(c1)OCO2 | 0% | -2% | -4% | -4% | -18% | 27µM*
COc1cc(C(=O)Oc2ccc(Br)cc2C(=S)N2CCOCC2)cc(OC)c1OC | 2%[0.0935 µM] | 9% | -2% | -4% | ? | 17µM*
CC1(C(=O)NS(=O)(=O)Cc2cccc(Cl)c2)CCN1C(=O)Cc1ccc(-c2ccccc2)cc1 (stereo unspecified) | / | / | / | / | / | 67µM*
CCC(CC)c1nnc(NC(=O)COc2ccc3c(c2)OCO3)s1 | 9% | 2% | -18% | 2% | 79µM* | 13µM*
COc1cc(/C=C2\C(=N)N3N=CSC3=NC2=O)ccc1OS(=O)(=O)c1ccccc1 | 7% | 0% | 11% | 0% | 79µM* | ?
COc1cc(C(=O)NCC(c2ccc3c(c2)OCO3)N2CCOCC2)cc(OC)c1OC (stereo unspecified) | 5% | -4% | / | / | -4% | /
O=C(NCC1CCCO1)c1cccc(N2CCCC2=O)c1 (stereo unspecified) | -3% | 4% | -2% | 3% | 0% | -6%
Cc1ccc(/C=C/C(=O)c2c(C)cc(C)[nH]c2=O)cc1 | 4% | 3% | -2% | -2% | -6% | -2%
Cc1cccc(NC(=O)CSc2nc(-c3ccco3)nc3cc(=O)[nH]n23)c1 | 45µM* | -4% | -7% | / | -3% | /
CC(C)[C@H](NS(=O)(=O)c1ccc2c(c1)OCCO2)C(=O)OCC(=O)Nc1cc(Cl)ccc1Cl | 3% | -1% | 2% | -3% | 79µM* | 30µM*
CSc1nc(O)c(C(c2ccc(O)cc2)c2c(O)nc(SC)[nH]c2=O)c(=O)[nH]1 | / | -9% | 1% | 4% | ? | ?
COC(=O)c1ccc(C(=O)N(Cc2ccccc2)c2ccccc2)cc1 | -8% | 0% | 3% | -13% | 1% | -12%
